Potency and outcome data for eleven compounds are collected here from PubChem BioAssay (Tox21).

Where “and” joins values, the source holds several entries; their conditions need not be identical. Equal values may be shown once. Results filed as inconclusive are left out. Unmarked numbers belong to inactive results. Calls of active or inactive are those of the source. Unless noted, the call rests on the fitted dose curve; in most records, active means well fitted curve in the direction sought with a large enough effect in the repeat runs; inconclusive means weak or mixed curves; inactive means no such curve, though single readings can be large; an effect the other way counts as inactive or inconclusive.

Test [1] can be described thus: qHTS assay to identify aromatase inhibitors - cell viability counter screen (AID 743084).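 Further: cells stimulated with testosterone during compound exposure; nearly all actives have a fitted effect of over 55% in size.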
In test [2] the target is Aryl hydrocarbon receptor (Homo sapiens) (UniProt P35869). Nature of the test: qHTS assay to identify small molecule that activate the aryl hydrocarbon receptor (AhR) signaling pathway (AID 743085). Further: nearly all actives have a fitted effect of over 15% in size. Further: potency means the concentration at half of the fitted maximal effect.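 On activation: HG2L7.5c1 human HepG2 liver cells with stably integrated DRE-driven firefly reporter; series mostly up to about 70 µM.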 In outline:
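Measured in HG2L7.5c1 cells: CellTiter-Fluor signal (30 min incubation, 37C) for viability, then luciferase luminescence (30 min, room temperature). Compound contact time was 24 h at 37C, following a 5 h pre-incubation.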
In general terms: Quantitative high-throughput screening tests each substance at several concentrations.

A short description of test [3]: qHTS assay to identify small molecule that activate the aryl hydrocarbon receptor (AhR) signaling pathway - cell viability counter screen (AID 743086).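 Further: HepG2 liver cells carrying the AhR DRE luciferase reporter; series mostly up to about 70 µM; nearly all actives have a fitted effect of over 45% in size.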 In a few lines:
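HepG2-AhR-luc (HG2L7.5c1) cells, 4000/well, treated 24 h at 37 C with compound; viability measured as CellTiter-Fluor fluorescence after 30 min in the same wells as the luciferase read.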

Test [4] concerns the target Peroxisome proliferator-activated receptor gamma (Homo sapiens) (UniProt P37231). Nature of the test: qHTS assay to identify small molecule agonists of the peroxisome proliferator-activated receptor gamma (PPARg) signaling pathway (AID 743094; active means well fitted activation curve with a large enough effect in the signal ratio in the repeat runs, not every such curve was filed as active; the % refers to the signal ratio). In a few lines:
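Reporter activation was scored by fluorescence of cleaved LiveBLAzer B/G substrate (1 h, room temperature) in PPARg-bla HEK293H cells previously treated 17 h at 37C with DMSO-dissolved compounds.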

The nature of test [5]: qHTS assay to identify small molecule antagonists of the peroxisome proliferator-activated receptor gamma (PPARg) signaling pathway - cell viability counter screen (AID 743194). Further: nearly all actives have a fitted effect of over 55% in size. In a few lines:
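Cytotoxicity counter screen in PPARg-bla HEK293H cells, same wells as reporter assay. Compounds plus 50 nM rosiglitazone (final) for 17 h at 37 C, then viability read by CellTiter-Glo luminescence.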

Test [6] can be described thus: qHTS assay for small molecule agonists of the antioxidant response element (ARE) signaling pathway (AID 743202; active means well fitted activation curve with a large enough effect in the signal ratio in the repeat runs, not every such curve was filed as active; the % refers to the signal ratio; further: potency means the concentration at half of the fitted maximal effect). In a few lines:
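HepG2 ARE-bla cells; 16 h treatment at 37 C; FRET-based beta-lactamase fluorescence read after 2 h substrate incubation at room temperature.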

The nature of test [7]: qHTS assay for small molecule agonists of the antioxidant response element (ARE) signaling pathway - cell viability counter screen (AID 743203; calls by dose curve; further: nearly all actives have a fitted effect of over 55% in size). In a few lines:
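Viability counter screen: stably transfected ARE-bla HepG2 line, 16 hrs compound exposure at 37C/5% CO2, ATP-based CellTiter-Glo luminescence measured in the reporter wells.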

Test [8] is described as follows: qHTS assay to identify small molecule agonists of the peroxisome proliferator-activated receptor delta (PPARd) signaling pathway - cell viability counter screen (AID 743211). Further: nearly all actives have a fitted effect of over 55% in size. In a few lines: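 Following 5 h plating at 37 C and 5% CO2, PPARd UAS-bla HEK293H cells took up test compounds for 17 h. Viability was quantified by luminescence 30 min after CellTiter-Glo addition at room temperature.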

Test [9] is described as follows: qHTS assay to identify small molecule antagonists of the peroxisome proliferator-activated receptor delta (PPARd) signaling pathway - cell viability counter screen (AID 743213). Further: nearly all actives have a fitted effect of over 50% in size. In outline: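 Same-well viability: cells pre-incubated 5 h, dosed with compound plus 300 nM L165041, kept 17 h at 37 C, FRET substrate 2 h RT, then CellTiter-Glo 30 min RT and luminescence.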

Test [10] in a line: qHTS assay to identify small molecule agonists of the farnesoid-X-receptor (FXR) signaling pathway - cell viability counter screen (AID 743218). Further: nearly all actives have a fitted effect of over 45% in size. In outline: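 Viability of FXR-bla HEK 293T cells is measured by ATP-based CellTiter-Glo luminescence following 16 h compound treatment at 37 C and a prior 2 h room-temperature beta-lactamase substrate step.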
The nature of test [11]: qHTS assay to identify small molecule antagonists of the farnesoid-X-receptor (FXR) signaling pathway - cell viability counter screen (AID 743221; active means well fitted cell-killing curve with a large enough effect in the repeat runs, not every such curve was filed as active; further: nearly all actives have a fitted effect of over 50% in size). In a few lines:
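Compound effects on cell number were measured as CellTiter-Glo luminescence in HEK 293T cells expressing FXR-UAS-bla, after 16 h at 37 C with 50 uM CDCA (final).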

Test [12] is described as follows: qHTS assay for small molecule activators of the heat shock response signaling pathway - cell viability counter screen (AID 743209). Further: nearly all actives have a fitted effect of over 50% in size. In a few lines:
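Viability of HSE-bla HeLa cells is measured with CellTiter-Glo in the wells already used for the reporter read. Compound exposure lasts 5 h at 37 C, and luminescence is read after 30 min at room temperature.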

Test [13] can be described thus: qHTS assay for small molecule activators of the heat shock response signaling pathway (AID 743210; active means well fitted activation curve with a large enough effect in the signal ratio in the repeat runs, with a control signal flat, not every such curve was filed as active; the % refers to the signal ratio;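 further: HeLa cells with beta-lactamase reporter driven by heat shock elements; series mostly up to about 63 µM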). In outline: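 Following overnight attachment, HSE-bla HeLa cells received test compounds for 5 h at 37 C; beta-lactamase activity was then detected via FRET substrate fluorescence.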
Test [14] concerns the target Peroxisome proliferator-activated receptor delta (Homo sapiens) (UniProt Q03181). Put plainly: qHTS assay to identify small molecule agonists of the peroxisome proliferator-activated receptor delta (PPARd) signaling pathway (AID 743212; calls by dose curve). In a few lines: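 Tox21 library screened in GeneBLAzer PPARd UAS-bla HEK293H cells. After compound treatment at 37 C, a FRET-based beta-lactamase substrate was applied for 2 h and fluorescence recorded.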

Test [15] has the same target. Nature of the test: qHTS assay to identify small molecule antagonists of the peroxisome proliferator-activated receptor delta (PPARd) signaling pathway (AID 743215; active means well fitted inhibition curve with a large enough effect in the signal ratio in the repeat runs, not every such curve was filed as active; the % refers to the signal ratio;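 further: cells stimulated with agonist L165041 at 300 nM final during compound exposure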; further: potency means the concentration at half of the fitted maximal effect). In outline: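 Plated HEK293H PPARd-bla cells rested 5 h at 37 C and 5% CO2. Compound, then agonist L165041 at 300 nM final, was added; 17 h at 37 C followed. Substrate loading, 2 h room temperature, fluorescence measured.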

The target in test [16] is Bile acid receptor (Homo sapiens) (UniProt Q96RI1). Put plainly: qHTS assay to identify small molecule antagonists of the farnesoid-X-receptor (FXR) signaling pathway (AID 743217; active means well fitted inhibition curve with a large enough effect in the signal ratio in the repeat runs, not every such curve was filed as active; the % refers to the signal ratio). In a few lines:
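Screen of the Tox21 10K library in quantitative HTS format using FXR-UAS-bla HEK 293T reporter cells. Agonist chenodeoxycholic acid, 50 uM final, added with compounds; 16 h incubation at 37 °C; beta-lactamase FRET fluorescence measured.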

For test [17] the target is unchanged. Put plainly: qHTS assay to identify small molecule agonists of the farnesoid-X-receptor (FXR) signaling pathway (AID 743220; active means well fitted activation curve with a large enough effect in the signal ratio in the repeat runs, not every such curve was filed as active; the % refers to the signal ratio). In a few lines: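 FXR-UAS-bla HEK 293T cells carrying a UAS-driven beta-lactamase reporter were plated for 5 h at 37C/5% CO2, then exposed to DMSO-dissolved Tox21 10K compounds for 16 h at 37C. A LiveBLAzer B/G FRET substrate was loaded for 2 h at room temperature before fluorescence reading.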

Test [18] has as its target Vitamin D3 receptor (Homo sapiens) (UniProt P11473). Put plainly: qHTS assay to identify small molecule antagonists of the vitamin D receptor (VDR) signaling pathway (AID 743223; active means well fitted inhibition curve with a large enough effect in the signal ratio in the repeat runs, not every such curve was filed as active; the % refers to the signal ratio). In a few lines: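 Beta-lactamase activity in VDR-bla cells is measured by FRET substrate fluorescence (2 h, room temperature) after cells spend 16 h at 37C with test compound and 3 nM final 1alpha,25-dihydroxyvitamin D3.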

The target is the same in test [19]. Nature of the test: qHTS assay to identify small molecule agonists of the vitamin D receptor (VDR) signaling pathway (AID 743222; calls by dose curve). In outline:
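Fluorescence from cleaved LiveBLAzer B/G FRET substrate served as readout. VDR-bla cells had been treated 16 h at 37C with test compounds in DMSO, following a 4 h settling period, and substrate was loaded for 2 h at RT.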

Test [20] addresses Peroxisome proliferator-activated receptor gamma (Homo sapiens) (UniProt P37231). Put plainly: qHTS assay to identify small molecule antagonists of the peroxisome proliferator-activated receptor gamma (PPARg) signaling pathway (AID 743191; calls by dose curve; further: series mostly up to about 63 µM; nearly all actives have a fitted effect of over 30% in size). In a few lines:
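GeneBLAzer PPARg UAS-bla HEK293H cells, 5 h post-plating, exposed to compounds 17 h at 37C. LiveBLAzer B/G FRET substrate added for 1 h at room temperature; beta-lactamase reporter read by fluorescence intensity.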

Chain of Bile acid receptor (Homo sapiens) (Q96RI1 whole entry, looked up): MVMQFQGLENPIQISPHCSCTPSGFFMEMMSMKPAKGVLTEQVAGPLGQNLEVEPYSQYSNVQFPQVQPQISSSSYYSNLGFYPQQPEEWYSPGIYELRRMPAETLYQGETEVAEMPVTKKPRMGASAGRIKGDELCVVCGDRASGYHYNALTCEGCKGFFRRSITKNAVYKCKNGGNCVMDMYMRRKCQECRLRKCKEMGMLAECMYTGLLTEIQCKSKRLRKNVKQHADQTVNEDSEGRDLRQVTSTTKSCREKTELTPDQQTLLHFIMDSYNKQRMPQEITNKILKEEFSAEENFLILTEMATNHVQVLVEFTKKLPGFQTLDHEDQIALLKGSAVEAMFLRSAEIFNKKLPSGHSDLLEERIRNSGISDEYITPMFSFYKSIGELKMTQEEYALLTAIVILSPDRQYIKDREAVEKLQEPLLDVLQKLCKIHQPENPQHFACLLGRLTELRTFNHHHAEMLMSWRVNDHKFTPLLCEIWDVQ
Chain of Aryl hydrocarbon receptor (Homo sapiens) (P35869 whole entry, looked up): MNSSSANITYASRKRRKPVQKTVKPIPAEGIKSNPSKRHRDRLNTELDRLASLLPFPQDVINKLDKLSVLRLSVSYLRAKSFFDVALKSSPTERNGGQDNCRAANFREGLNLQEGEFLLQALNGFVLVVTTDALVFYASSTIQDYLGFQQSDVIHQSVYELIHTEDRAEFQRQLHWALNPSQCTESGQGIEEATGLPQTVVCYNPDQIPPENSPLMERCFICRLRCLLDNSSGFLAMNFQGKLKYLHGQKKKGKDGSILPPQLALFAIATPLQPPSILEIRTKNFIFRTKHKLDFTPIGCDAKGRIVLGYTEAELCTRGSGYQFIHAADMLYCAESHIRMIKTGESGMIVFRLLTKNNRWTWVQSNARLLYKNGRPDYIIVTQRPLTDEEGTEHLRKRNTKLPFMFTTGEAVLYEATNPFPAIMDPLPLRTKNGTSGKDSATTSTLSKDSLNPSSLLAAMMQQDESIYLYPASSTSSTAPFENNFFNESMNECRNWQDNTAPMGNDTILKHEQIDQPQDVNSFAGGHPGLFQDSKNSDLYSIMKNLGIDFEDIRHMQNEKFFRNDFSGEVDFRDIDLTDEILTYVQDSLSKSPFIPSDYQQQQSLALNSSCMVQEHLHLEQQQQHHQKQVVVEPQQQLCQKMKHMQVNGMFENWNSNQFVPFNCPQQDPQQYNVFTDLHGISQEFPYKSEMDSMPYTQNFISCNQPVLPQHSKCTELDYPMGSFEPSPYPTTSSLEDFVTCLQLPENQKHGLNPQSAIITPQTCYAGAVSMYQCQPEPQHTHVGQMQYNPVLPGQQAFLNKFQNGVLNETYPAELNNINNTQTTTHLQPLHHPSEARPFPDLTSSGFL
Chain of Vitamin D3 receptor (Homo sapiens) (P11473 whole entry, looked up): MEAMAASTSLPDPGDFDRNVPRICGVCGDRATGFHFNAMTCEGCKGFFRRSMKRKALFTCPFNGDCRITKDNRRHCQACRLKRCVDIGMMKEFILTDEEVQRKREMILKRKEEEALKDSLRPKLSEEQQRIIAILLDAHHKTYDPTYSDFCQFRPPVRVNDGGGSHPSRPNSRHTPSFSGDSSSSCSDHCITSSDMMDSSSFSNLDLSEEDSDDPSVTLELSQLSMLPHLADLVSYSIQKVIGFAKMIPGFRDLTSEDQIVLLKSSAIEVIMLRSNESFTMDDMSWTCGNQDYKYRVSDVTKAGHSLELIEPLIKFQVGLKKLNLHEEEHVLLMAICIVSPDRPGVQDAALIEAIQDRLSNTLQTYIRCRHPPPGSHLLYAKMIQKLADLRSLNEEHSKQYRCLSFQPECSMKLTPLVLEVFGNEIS
Chain of Peroxisome proliferator-activated receptor delta (Homo sapiens) (Q03181 whole entry, looked up): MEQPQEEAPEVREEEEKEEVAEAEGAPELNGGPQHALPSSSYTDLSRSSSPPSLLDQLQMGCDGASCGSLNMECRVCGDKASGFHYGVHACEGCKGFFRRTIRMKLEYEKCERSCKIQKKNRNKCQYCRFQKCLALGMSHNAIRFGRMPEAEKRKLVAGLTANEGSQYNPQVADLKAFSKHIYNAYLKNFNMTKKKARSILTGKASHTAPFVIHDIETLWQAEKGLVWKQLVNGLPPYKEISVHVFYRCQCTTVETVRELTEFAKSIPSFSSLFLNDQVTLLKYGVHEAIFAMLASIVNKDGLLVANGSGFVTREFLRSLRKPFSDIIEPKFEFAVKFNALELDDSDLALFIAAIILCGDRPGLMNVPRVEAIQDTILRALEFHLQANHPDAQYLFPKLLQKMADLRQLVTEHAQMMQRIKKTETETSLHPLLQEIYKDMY
Chain of Peroxisome proliferator-activated receptor gamma (Homo sapiens) (P37231 whole entry, looked up): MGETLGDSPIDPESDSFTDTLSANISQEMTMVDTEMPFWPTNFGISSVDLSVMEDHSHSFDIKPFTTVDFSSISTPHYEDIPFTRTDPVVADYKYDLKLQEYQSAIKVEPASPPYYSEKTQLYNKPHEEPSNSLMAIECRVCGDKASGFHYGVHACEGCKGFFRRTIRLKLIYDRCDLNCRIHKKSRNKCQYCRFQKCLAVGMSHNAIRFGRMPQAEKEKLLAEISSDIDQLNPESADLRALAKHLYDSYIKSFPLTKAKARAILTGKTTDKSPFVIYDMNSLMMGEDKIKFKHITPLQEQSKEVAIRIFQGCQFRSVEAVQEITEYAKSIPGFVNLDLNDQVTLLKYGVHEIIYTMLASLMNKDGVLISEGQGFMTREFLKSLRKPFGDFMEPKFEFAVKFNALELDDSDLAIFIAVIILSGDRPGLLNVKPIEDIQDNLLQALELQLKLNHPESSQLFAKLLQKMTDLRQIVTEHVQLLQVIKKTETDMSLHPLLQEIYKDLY

Take `O=C[C@H](O)[C@@H](O)[C@H](O)[C@H](O)CO`: the Potency result in test [1], in test [2], in [3], in test [6], in test [7] and in test [8] was “inactive” each time. Further, the Potency result in [9], in test [10] and in test [11] was “inactive” throughout. Further, the compound was classed as inactive in test [4] and in test [5].
With `CCCN1CCCC[C@H]1C(=O)Nc1c(C)cccc1C`, the Potency result in test [1], in test [2], in test [3], in test [6], in test [7] and in test [8] was “inactive” in each case. Further, the Potency entry in [15], in [10] and in [11] was “inactive” in each case. Besides, the result in test [4], in [5], in [12], in [13], in test [14] and in [16] was inactive. Moreover, the compound was called inactive in test [17] and in test [18].
As to `NS(=O)(=O)c1cc2c(cc1Cl)NC(C1CC3C=CC1C3)NS2(=O)=O` (stereo not given), the Potency result in test [1], in [2], in test [3], in test [6], in [7] and in test [8] was “inactive” each time. In addition, the Potency result in [9], in [15], in test [10] and in test [11] was “inactive” in each case. For the same compound, the call in test [4], in test [5], in [12], in [13], in test [19] and in test [18] was inactive.
For `CCCCC/C=C\CCC=O`, the Potency entry in [1], in [2], in test [3], in test [7], in test [8] and in [9] was “inactive” each time. Besides, the Potency entry in test [10] and in test [11] was “inactive” in each case. Besides, the compound was called inactive in [4], in test [5], in test [12], in test [19] and in test [18].
`CC(C)CCCC(C)N` (stereo not given): the Potency result in [1], in [2], in test [3], in [7], in test [8] and in test [10] was “inactive” each time. Further, the Potency entry in test [11] was “inactive”. The compound was classed as inactive in test [4], in test [5], in test [12], in [19] and in test [18].
In the case of `c1ccc([C@H]2CN3CCSC3=N2)cc1`, the Potency result in [1], in [2], in test [3], in test [6], in [7] and in [9] was “inactive” each time. Moreover, the Potency result in [15], in [10] and in test [11] was “inactive” throughout. The outcome in [5], in [12], in [13] and in [19] was inactive.
On to `CCC(=O)OC(C)c1ccccc1` (stereo not given), for which the Potency entry in test [1], in [2], in test [3], in [20], in test [6] and in test [7] was “inactive” each time. The Potency entry in test [8], in [9], in test [15], in test [10] and in [11] was “inactive” throughout. The result in [5], in test [12], in test [14], in test [16], in [17] and in test [19] was inactive.
Take `Cn1c(N)c(N=O)c(=O)n(C)c1=O`: the Potency entry in [1], in test [3], in test [20], in test [6], in [7] and in test [8] was “inactive” throughout. Besides, the Potency result in test [9], in [15], in test [10] and in [11] was “inactive” in each case. Besides, the Potency in test [2] is 25.1 µM (active). Further, the compound was called inactive in [5], in test [12], in test [13], in test [19] and in [18].
Turning to `CC(C)(c1ccc(O)cc1)c1ccc(O)cc1`, the Potency result in test [1], in test [3], in test [7], in test [8], in test [10] and in [11] was “inactive” each time. The Potency was 32.2 µM (active) in test [2]; 27 µM (active) and 17.5 µM (active) in test [6]; 24.3 µM (active) in test [15]. In addition, the call in test [5], in test [12] and in [13] was inactive.
Take `COc1ccc2c(c1)c(CC(=O)OCC(=O)O)c(C)n2C(=O)c1ccc(Cl)cc1`: the Potency entry in test [1], in test [2], in [3], in [6], in test [7] and in test [8] was “inactive” each time. Moreover, the Potency result in [9], in test [10] and in [11] was “inactive” throughout. Also, the result in test [5], in [12], in test [13] and in test [19] was inactive.
Regarding `Cc1cc2c(cc1S(N)(=O)=O)S(=O)(=O)CCC2`, the Potency result in test [1], in test [2], in test [3], in test [20], in test [6] and in test [7] was “inactive” throughout. Also, the Potency entry in test [8], in test [9], in [15], in test [10] and in test [11] was “inactive” each time. Moreover, the compound was classed as inactive in test [5], in [12], in test [13] and in test [16].
